# Measurements taken from publication PMC7862700, “An all-to-all approach to the identification of sequence-specific readers for epigenetic DNA modifications on cytosine”.
# How the values were obtained:
# Test in all cases: DAPPL (digital affinity profiling via proximity ligation, sequencing); 10 mM Tris-HCl pH 7.5, 50 mM NaCl, 1 mM DTT, 4% glycerol, room temperature, 30 min; GST-TFs on glutathione beads, 16-mer random dsDNA library, 0.1% formaldehyde crosslink after washing; high values mean tight binding
# FEV = target: T1, FEV (Homo sapiens, UniProt Q99581 1-238); conditions: protein: recombinant; tags: N-terminal GST; dsDNA, one strand shown
# T1 sequence: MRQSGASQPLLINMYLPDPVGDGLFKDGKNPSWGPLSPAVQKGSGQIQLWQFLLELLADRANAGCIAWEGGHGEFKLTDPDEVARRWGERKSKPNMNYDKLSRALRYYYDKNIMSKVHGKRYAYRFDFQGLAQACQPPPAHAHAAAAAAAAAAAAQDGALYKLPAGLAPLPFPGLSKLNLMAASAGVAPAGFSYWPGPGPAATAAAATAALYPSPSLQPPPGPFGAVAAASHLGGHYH
# Procedure, shortened: (§1)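 Binding signal is given per hexamer as its read frequency for a factor divided by its frequency in the tag-only sample. GST-fused human transcription factors were expressed in yeast, captured on glutathione beads, barcoded with DNA and pooled with that sample, then incubated with 200 nmole of a 16-mer random double-stranded DNA library in Tris/NaCl/DTT/glycerol buffer for 30 min at room temperature. The pools were then washed, crosslinked, proximity-ligated, amplified by PCR and sequenced on an Illumina NextSeq500.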
# ETV5 = ETV5 (Homo sapiens, UniProt P41161 1-510); conditions: protein: recombinant; tags: N-terminal GST; dsDNA, one strand shown
# ETV5, sequence (P41161 whole entry): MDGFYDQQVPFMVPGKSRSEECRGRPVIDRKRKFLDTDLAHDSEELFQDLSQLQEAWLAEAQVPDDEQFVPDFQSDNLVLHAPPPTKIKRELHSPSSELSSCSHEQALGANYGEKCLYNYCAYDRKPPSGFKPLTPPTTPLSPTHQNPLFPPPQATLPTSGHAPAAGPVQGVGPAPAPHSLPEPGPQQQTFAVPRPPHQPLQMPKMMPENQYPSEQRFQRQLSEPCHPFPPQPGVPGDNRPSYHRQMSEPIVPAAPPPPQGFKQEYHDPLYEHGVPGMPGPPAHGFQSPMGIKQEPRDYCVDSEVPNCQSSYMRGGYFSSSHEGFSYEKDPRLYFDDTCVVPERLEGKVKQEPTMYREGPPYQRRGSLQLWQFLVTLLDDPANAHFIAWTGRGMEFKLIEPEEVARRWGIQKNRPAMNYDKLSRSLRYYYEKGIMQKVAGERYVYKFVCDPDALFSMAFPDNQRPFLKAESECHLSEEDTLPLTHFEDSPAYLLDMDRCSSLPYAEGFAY
# Procedure, shortened: as §1
# HSF1 = HSF1 (Homo sapiens, UniProt Q00613 1-529); conditions: protein: recombinant; tags: N-terminal GST; chain copies: 3; dsDNA, one strand shown
# HSF1, sequence (Q00613 whole entry): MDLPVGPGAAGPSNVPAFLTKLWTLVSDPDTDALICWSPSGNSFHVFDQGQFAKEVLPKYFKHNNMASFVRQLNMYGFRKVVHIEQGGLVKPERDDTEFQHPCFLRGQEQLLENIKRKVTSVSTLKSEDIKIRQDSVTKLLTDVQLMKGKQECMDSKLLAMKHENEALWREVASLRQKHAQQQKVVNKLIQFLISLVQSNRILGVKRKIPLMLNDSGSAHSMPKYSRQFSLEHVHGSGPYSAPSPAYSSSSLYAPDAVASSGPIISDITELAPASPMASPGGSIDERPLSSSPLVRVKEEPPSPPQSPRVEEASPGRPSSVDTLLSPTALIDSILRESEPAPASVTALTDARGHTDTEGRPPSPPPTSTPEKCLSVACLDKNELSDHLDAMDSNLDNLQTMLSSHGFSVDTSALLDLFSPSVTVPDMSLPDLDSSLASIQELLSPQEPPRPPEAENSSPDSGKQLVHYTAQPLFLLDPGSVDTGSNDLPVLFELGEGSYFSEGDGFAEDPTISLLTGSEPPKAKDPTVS
# Procedure, shortened: as §1
# SPIC = target: T2, SPIC (Homo sapiens, UniProt Q8N5J4 1-248); conditions: protein: recombinant; tags: N-terminal GST; dsDNA, one strand shown
# T2 sequence: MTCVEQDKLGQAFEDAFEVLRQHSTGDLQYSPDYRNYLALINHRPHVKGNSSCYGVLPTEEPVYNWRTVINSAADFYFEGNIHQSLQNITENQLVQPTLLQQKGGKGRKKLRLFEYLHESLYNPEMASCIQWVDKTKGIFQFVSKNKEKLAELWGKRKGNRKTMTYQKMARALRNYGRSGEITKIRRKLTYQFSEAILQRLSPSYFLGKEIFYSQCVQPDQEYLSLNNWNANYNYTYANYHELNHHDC
# Procedure, shortened: as §1
# ELF4 = ELF4 (Homo sapiens, UniProt Q99607 1-663); conditions: protein: recombinant; tags: N-terminal GST; dsDNA, one strand shown
# ELF4, sequence (Q99607 whole entry): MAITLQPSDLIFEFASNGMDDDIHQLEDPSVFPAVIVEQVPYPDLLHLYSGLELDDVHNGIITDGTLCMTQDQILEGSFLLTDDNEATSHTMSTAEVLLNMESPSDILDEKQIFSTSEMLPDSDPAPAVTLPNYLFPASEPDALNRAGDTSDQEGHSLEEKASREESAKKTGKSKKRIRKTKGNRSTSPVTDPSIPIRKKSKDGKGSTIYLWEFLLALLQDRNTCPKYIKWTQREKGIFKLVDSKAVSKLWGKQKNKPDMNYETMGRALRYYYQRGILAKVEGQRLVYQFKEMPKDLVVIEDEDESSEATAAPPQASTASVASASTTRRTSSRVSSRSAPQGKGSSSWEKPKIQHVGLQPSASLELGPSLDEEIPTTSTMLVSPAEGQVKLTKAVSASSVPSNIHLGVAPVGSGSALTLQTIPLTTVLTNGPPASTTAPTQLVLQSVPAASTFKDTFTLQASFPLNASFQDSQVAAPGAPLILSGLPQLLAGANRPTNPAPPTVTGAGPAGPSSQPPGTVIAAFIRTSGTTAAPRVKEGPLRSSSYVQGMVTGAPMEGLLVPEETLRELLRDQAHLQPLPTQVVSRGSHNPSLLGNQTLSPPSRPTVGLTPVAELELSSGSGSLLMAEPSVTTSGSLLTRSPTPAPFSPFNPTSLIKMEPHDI
# Procedure, shortened: as §1
# ELK4 = target: T3, ELK4 (Homo sapiens, UniProt P28324-2 1-405); conditions: protein: recombinant; tags: N-terminal GST; dsDNA, one strand shown
# T3 sequence: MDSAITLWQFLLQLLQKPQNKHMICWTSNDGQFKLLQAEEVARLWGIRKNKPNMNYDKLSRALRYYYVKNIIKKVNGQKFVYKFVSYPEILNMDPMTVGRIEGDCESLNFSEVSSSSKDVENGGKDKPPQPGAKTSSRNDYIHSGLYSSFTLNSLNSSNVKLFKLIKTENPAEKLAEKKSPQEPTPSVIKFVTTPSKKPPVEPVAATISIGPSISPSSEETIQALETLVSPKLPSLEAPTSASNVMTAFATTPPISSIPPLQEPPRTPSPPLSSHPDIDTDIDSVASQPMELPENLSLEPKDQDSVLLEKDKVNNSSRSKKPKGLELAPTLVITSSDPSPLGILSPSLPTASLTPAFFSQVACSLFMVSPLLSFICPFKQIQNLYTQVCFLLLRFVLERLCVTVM
# Procedure, shortened: as §1
# ETV2 = target: T4, ETV2 (Homo sapiens, UniProt O00321 1-342); conditions: protein: recombinant; tags: N-terminal GST; dsDNA, one strand shown
# T4 sequence: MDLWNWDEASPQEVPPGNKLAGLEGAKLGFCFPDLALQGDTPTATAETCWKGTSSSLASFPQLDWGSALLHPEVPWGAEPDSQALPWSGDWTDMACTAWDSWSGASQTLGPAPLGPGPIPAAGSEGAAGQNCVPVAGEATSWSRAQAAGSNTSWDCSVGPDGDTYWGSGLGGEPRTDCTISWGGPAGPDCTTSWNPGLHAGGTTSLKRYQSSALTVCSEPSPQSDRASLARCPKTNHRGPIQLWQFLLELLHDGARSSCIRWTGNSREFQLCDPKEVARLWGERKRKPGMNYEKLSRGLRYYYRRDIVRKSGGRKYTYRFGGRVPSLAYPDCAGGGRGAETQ
# Procedure, shortened: as §1
# ELF3 = target: T5, ELF3 (Homo sapiens, UniProt P78545 1-371); conditions: protein: recombinant; tags: N-terminal GST; dsDNA, one strand shown
# T5 sequence: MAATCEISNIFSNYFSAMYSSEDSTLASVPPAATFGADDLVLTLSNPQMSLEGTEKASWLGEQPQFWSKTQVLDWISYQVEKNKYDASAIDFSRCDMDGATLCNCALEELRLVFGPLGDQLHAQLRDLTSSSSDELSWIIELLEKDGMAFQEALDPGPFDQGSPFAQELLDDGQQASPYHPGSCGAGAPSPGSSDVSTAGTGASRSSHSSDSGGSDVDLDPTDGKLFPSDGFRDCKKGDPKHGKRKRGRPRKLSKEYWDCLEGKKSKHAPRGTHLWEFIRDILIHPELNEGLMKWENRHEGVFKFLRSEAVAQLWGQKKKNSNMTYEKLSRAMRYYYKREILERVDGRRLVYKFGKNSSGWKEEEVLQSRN
# Procedure, shortened: as §1
# CRX = CRX (Homo sapiens, UniProt O43186 1-299); conditions: protein: recombinant; tags: N-terminal GST; dsDNA, one strand shown
# CRX, sequence (O43186 whole entry): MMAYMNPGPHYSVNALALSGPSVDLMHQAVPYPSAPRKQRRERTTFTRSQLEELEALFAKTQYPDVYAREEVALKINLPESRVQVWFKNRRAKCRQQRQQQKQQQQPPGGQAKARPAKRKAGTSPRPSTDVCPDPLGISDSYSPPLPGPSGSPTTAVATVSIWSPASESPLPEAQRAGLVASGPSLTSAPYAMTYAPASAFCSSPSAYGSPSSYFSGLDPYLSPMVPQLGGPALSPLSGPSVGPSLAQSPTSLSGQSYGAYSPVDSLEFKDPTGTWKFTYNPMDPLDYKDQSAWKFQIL
# Procedure, shortened: as §1
# ETV1 = ETV1 (Homo sapiens, UniProt P50549 1-477); conditions: protein: recombinant; tags: N-terminal GST; dsDNA, one strand shown
# ETV1, sequence (P50549 whole entry): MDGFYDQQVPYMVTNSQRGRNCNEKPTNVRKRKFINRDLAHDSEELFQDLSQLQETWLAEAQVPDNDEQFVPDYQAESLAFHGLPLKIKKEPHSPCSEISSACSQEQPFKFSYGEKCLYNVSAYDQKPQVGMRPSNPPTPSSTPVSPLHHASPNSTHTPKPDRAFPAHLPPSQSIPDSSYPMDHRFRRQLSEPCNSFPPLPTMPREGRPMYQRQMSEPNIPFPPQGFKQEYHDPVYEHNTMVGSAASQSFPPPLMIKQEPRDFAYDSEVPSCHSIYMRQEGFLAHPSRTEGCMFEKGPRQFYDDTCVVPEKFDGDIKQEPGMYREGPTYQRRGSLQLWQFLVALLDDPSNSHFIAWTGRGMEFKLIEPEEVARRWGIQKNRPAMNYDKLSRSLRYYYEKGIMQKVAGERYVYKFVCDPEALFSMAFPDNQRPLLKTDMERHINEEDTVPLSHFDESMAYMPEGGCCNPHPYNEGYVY
# Procedure, shortened: as §1
# ERF = target: T6, ERF (Homo sapiens, UniProt P50548 1-548); conditions: protein: recombinant; tags: N-terminal GST; dsDNA, one strand shown
# T6 sequence: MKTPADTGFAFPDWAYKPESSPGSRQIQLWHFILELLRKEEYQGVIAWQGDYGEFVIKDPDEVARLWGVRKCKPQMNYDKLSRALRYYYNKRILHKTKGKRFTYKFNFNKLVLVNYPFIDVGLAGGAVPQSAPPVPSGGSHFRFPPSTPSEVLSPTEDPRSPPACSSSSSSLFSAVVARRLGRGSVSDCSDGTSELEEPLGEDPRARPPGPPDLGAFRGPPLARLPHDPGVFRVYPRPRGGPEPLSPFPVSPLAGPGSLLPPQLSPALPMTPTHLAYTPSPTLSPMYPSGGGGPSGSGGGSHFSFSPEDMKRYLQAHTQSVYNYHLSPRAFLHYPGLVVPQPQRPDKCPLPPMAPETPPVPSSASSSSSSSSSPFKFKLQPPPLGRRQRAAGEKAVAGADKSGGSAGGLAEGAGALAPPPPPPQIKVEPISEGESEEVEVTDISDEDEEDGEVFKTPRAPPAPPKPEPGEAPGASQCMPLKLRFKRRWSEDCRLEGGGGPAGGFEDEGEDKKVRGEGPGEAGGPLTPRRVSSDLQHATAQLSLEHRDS
# Procedure, shortened: as §1
# ETV3L = target: T7, ETV3L (Homo sapiens, UniProt Q6ZN32 1-361); conditions: protein: recombinant; tags: N-terminal GST; dsDNA, one strand shown
# T7 sequence: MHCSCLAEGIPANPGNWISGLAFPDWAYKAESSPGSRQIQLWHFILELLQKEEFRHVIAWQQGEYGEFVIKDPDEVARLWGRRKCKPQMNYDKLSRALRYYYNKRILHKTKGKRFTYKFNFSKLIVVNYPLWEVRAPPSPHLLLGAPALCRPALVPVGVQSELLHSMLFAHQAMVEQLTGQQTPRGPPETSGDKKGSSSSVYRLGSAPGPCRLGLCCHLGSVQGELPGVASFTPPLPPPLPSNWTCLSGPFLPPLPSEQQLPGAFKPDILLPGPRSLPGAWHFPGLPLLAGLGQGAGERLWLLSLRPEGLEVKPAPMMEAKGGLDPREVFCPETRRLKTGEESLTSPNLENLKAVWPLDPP
# Procedure, shortened: as §1
# ETS2 = target: T8, ETS2 (Homo sapiens, UniProt P15036 1-469); conditions: protein: recombinant; tags: N-terminal GST; dsDNA, one strand shown
# T8 sequence: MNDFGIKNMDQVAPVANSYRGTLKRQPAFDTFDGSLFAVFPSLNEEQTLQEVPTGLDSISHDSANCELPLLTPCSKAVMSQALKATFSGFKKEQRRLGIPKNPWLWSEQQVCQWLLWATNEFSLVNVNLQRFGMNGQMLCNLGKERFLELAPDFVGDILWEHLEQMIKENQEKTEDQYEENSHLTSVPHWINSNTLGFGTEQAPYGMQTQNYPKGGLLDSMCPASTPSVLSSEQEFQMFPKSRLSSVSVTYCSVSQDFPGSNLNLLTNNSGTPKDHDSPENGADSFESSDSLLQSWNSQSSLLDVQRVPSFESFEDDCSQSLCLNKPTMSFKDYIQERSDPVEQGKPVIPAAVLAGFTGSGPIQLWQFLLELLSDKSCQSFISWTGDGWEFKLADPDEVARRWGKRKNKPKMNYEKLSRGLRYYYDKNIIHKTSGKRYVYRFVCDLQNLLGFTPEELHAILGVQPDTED
# Procedure, shortened: as §1
# SPDEF = target: T9, SPDEF (Homo sapiens, UniProt O95238 1-335); conditions: protein: recombinant; tags: N-terminal GST; dsDNA, one strand shown
# T9 sequence: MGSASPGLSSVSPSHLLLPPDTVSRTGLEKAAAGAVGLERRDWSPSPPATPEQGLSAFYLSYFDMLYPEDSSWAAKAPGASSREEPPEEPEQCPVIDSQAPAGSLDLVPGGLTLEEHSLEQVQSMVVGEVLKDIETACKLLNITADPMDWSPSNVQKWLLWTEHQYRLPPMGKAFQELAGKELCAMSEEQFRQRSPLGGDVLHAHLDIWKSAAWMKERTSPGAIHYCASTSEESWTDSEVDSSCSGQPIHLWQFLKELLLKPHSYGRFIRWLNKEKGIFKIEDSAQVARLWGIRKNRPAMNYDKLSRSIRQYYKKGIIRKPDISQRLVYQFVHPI
# Procedure, shortened: as §1
# ETV7 = target: T10, ETV7 (Homo sapiens, UniProt Q9Y603 1-341); conditions: protein: recombinant; tags: N-terminal GST; dsDNA, one strand shown
# T10 sequence: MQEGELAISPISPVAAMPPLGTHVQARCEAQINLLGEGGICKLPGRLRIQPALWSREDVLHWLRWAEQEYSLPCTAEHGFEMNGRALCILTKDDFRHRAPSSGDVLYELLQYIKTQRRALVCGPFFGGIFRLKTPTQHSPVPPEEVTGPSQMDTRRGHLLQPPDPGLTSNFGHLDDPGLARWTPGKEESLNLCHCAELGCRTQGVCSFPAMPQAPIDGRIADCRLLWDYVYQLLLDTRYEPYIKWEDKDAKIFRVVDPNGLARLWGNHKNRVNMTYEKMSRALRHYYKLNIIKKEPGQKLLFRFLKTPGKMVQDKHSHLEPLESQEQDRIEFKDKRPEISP
# Procedure, shortened: as §1
# ELF5 = target: T11, ELF5 (Homo sapiens, UniProt Q9UKW6-2 1-255); conditions: protein: recombinant; tags: N-terminal GST; dsDNA, one strand shown
# T11 sequence: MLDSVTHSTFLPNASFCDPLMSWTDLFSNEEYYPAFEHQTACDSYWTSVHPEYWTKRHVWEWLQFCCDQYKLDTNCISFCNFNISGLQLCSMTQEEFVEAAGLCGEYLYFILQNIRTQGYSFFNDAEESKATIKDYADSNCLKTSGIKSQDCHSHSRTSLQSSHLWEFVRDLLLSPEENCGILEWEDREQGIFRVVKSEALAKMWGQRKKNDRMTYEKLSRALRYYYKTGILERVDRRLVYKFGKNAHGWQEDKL
# Procedure, shortened: as §1
# ETV3 = target: T12, ETV3 (Homo sapiens, UniProt P41162-2 1-143); conditions: protein: recombinant; tags: N-terminal GST; dsDNA, one strand shown
# T12 sequence: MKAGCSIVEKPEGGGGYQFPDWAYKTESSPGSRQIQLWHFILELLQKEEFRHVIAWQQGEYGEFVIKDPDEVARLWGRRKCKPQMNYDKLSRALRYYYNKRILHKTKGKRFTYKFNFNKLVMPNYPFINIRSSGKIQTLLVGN
# Procedure, shortened: as §1
# ETV6 = ETV6 (Homo sapiens, UniProt P41212 1-452); conditions: protein: recombinant; tags: N-terminal GST; dsDNA, one strand shown
# ETV6, sequence (P41212 whole entry): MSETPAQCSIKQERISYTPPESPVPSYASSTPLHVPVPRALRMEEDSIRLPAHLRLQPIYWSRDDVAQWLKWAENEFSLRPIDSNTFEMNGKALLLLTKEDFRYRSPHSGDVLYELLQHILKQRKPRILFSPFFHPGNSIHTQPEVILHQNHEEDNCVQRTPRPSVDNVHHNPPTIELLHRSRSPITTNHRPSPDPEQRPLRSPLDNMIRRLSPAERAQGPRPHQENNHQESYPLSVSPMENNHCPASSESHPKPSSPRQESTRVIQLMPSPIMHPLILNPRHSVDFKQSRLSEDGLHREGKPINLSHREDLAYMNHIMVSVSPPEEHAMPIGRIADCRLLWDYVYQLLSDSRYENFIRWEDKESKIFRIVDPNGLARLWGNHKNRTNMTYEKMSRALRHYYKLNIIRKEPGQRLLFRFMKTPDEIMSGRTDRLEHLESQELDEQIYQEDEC
# Procedure, shortened: as §1
sequence,measurement,setting,value
TTAGTA,binding signal,FEV,"1.05 fold enrichment (6-mer frequency, TF over GST control)"
same,binding signal,ETV5,"1.15 fold enrichment (6-mer frequency, TF over GST control)"
same,binding signal,HSF1,"1.68 fold enrichment (6-mer frequency, TF over GST control)"
same,binding signal,SPIC,"1.16 fold enrichment (6-mer frequency, TF over GST control)"
same,binding signal,ELF4,"1.1 fold enrichment (6-mer frequency, TF over GST control)"
same,binding signal,ELK4,"1.12 fold enrichment (6-mer frequency, TF over GST control)"
same,binding signal,ETV2,"1.22 fold enrichment (6-mer frequency, TF over GST control)"
same,binding signal,ELF3,"1.15 fold enrichment (6-mer frequency, TF over GST control)"
same,binding signal,CRX,"2.39 fold enrichment (6-mer frequency, TF over GST control)"
same,binding signal,ETV1,"1.11 fold enrichment (6-mer frequency, TF over GST control)"
same,binding signal,ERF,"1.17 fold enrichment (6-mer frequency, TF over GST control)"
same,binding signal,ETV3L,"1.07 fold enrichment (6-mer frequency, TF over GST control)"
same,binding signal,ETS2,"1.09 fold enrichment (6-mer frequency, TF over GST control)"
same,binding signal,SPDEF,"1.12 fold enrichment (6-mer frequency, TF over GST control)"
same,binding signal,ETV7,"1.14 fold enrichment (6-mer frequency, TF over GST control)"
same,binding signal,ELF5,"1.07 fold enrichment (6-mer frequency, TF over GST control)"
same,binding signal,ETV3,"1.27 fold enrichment (6-mer frequency, TF over GST control)"
same,binding signal,ETV6,"1.12 fold enrichment (6-mer frequency, TF over GST control)"
